The record followed here is PubChem BioAssay (NCATS).

The structures appear in SMILES notation. Results filed as inconclusive are left out. Where a call stands in place of a potency, no number is given. The source made the active and inactive calls. The call rests on the fitted dose curve; in most records, active means well fitted inhibition curve with a large enough effect; inconclusive means small, poorly fitted or top-dose-only effect; inactive means flat fitted curve, though single readings scatter.

The subject of this experiment is Zika virus NS2B-NS3 protease. The experiment can be described thus: Primary screen GU AMC qHTS for Zika virus inhibitors (AID 1347154). Further: nearly all actives have a fitted effect of over 70% in size. Particulars: Zika NS2B-NS3 unlinked protease, AMC fluorogenic substrate; series mostly up to 54.1 µM. The procedure, abridged: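 Fluorogenic AMC-substrate cleavage by noncovalent NS2B-NS3 protease complex (25 nM, pH 8.0 Tris buffer with Tween 20) followed for 15 minutes at room temperature (~20% conversion). Percent inhibition from ex340/em450 signal change, fitted by 4-parameter Hill equation.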
As to `CCCc1ccc(OCC(=O)N2CCN(C(=O)COc3ccc(CCC)cc3OC)CC2)c(OC)c1`, the Potency result is “inactive”. The result for `O=C(CCCl)NCc1ccccc1` reads “inactive”; that for `COC(=O)C1=C(C)NC(C)=C(C(=O)OCCc2ccc(N3CCN(C(c4ccccc4)c4ccccc4)CC3)cc2)C1c1cccc([N+](=O)[O-])c1` (stereo not given), “inactive”; that for `O=C(CCC1CCN(Cc2ccccc2)CC1)c1ccc2c(c1)NCCCC2`, “inactive”. In the case of `CC(NCCC(c1ccccc1)c1ccccc1)c1ccccc1` (stereo not given), the Potency result is “inactive”. For `CO[C@@H]1[C@@H](O[C@@H]2O[C@H](C)[C@@H](O[C@H]3C[C@@](C)(O)[C@@H](O)[C@H](C)O3)[C@H](N(C)C)[C@H]2O)[C@@H](CC=O)C[C@@H](C)[C@@H](O[C@@H]2CC[C@H](N(C)C)[C@@H](C)O2)/C=C/C=C/C[C@@H](C)OC(=O)C[C@H]1OC(C)=O` the value was “inactive”. The result for `COC(=O)c1cc(Cl)c(NC(C)=O)cc1OC` reads “inactive”; that for `CC(C(O)c1ccccc1)N(C)CCOC(c1ccccc1)c1ccccc1` (stereo not given), “inactive”.

As for `CC(=O)Nc1c(I)c(NC(C)=O)c(I)c(C(=O)O)c1I`, the Potency entry was “inactive”. For `CCS(=O)(=O)c1ccc(OC)c(C(=O)OC)c1` the value was “inactive”. With `CN1CCCN(C(c2ccccc2)c2ccc(Cl)cc2)CC1` (stereo not given), the Potency entry is “inactive”. Regarding `Cc1ccc(/C=N/n2c(-c3ccccc3)csc2=S)cc1`, the Potency entry is “inactive”.

With `CCC(C(=O)NC(=O)NC(C)=O)c1ccccc1` (stereo not given), the Potency entry is “inactive”. Take `Cc1cccc(N(C)C(=S)Oc2ccc3c(c2)C2CCC3C2)c1` (stereo not given): the Potency result is “inactive”. Turning to `CC1CC(=O)NN=C1c1ccc(NCC(C)(C)NCC(O)COc2cc(Cl)ccc2C#N)cc1` (stereo not given), the Potency entry is “inactive”.
